# Results reported in PubChem BioAssay (NCATS).
# Records with an inconclusive call do not appear. A call without a number means that no potency is given here. Calls of active or inactive are those of the source. The call rests on the fitted dose curve. Bridge positions count the residues as written; N and C are the ends. Square brackets hold non-standard residues; d marks the D form. Peptide text beside a SMILES is read from it. * marks the point of attachment. X1 = CCC(C)C(N)C1=NC(C(=O)*)CS1; dOrn = NCCC[C@@H](N)C(=O)O
# Assay: Cytotoxicity counterscreen for inhibitors of SARS-CoV-2 cell entry (AID 1645845); further: nearly all actives have a fitted effect of over 50% in size
# Details: cell viability (SARS-CoV-2 entry assay cells); series mostly up to 57.1 µM; activity change, negative = cytotoxicity: at the top concentration
# Source text: Assay Provider: Wei Zheng, Ph.D.
# National Center for Advancing Translational Sciences, National Institute of Health, Rockville, MD.
# SARS-CoV-2 spike protein, within the viral envelope, mediates viral attachment and infection of host cells. The SARS-CoV-2 spike protein specifically binds to the host receptor ACE2 (Angiotensin-converting enzyme 2). This interaction promotes endocytosis of the viral particle, additional events lead to viral-host cell membrane fusion and release of the viral contents, allowing viral replication.
# While SARS-CoV-2 requires BSL-3 facilities for live virus work, pseudo-typed partices (PP) that incorporate SARS-CoV-2 spike proteins without replication elements could facilitate studies on viral entry mechanisms in a BSL-2 setting. This PP cell entry assay could also enable screening of small molecule compound libraries in BSL-2 setting to identify inhibitors of SARS-CoV-2 cell entry. To eliminate false positive compounds, ATP content cytotoxicity assay was screened in the same cell line.
# SEQUENCE No. (e.g., 1, 2, 3, etc.); […] (e.g., Cells, Incubation, Reagent, etc.); VALUE and DESCRIPTION.
# 1. Cells. Seed 1500 HEK293-ACE2 cells (Expi293F with stable expression of human ACE2) in 2 uL/well media (DMEM, 10% FBS, 1x L-glutamine, 1x Pen/Strep, 1 ug/ml puromycin) in white 1536-well assay plates (Greiner #782073).
# 2. Incubation. Incubate at 37 C with 5% CO2 overnight (~16 h).
# 3. Compounds. Dispense 23 nL/well compounds in DMSO via pin transfer.
# 4. Incubation. Incubate for 1 h at 37C 5% CO2.
# 5. Reagent. Dispense 2 uL/well of media (DMEM, 10% FBS, 1x L-glutamine, 1x Pen/Strep, 1 ug/ml puromycin).
# 6. Incubation. Incubate at for 48h at 37C 5% CO2
# 7. Reagent. Dispense 4 uL/well of ATPLite 1step luminescence assay reagent (PerkinElmer #6016739).
# 8. Incubation. Incubate for 15 min at room temperature.
# 9. Detection. Read luminescence signal (Viewlux plate reader, PerkinElmer). Data was normalized with wells containing cells as 100%, and wells without cells (media only control) as 0%.
SMILES,outcome,"activity change, negative = cytotoxicity",Potency
OCc1ccccc1O[C@@H]1O[C@H](CO)[C@@H](O)[C@H](O)[C@H]1O,inactive,,
O=CCCCC=O,,-8.32% (inactive),
Cc1cnc(NC(=O)c2cc(Oc3cnc(C(=O)N(C)C)nc3)c3cc(C)oc3c2)cn1,inactive,,
O=C(O)c1ccccc1-c1ccc(/C=c2\sc3nc4cc(Br)cnc4n3c2=O)o1,,0.474% [at 27.1 µM] (inactive),
CCCCC(=O)O[C@]1(C(=O)COC(C)=O)CC[C@H]2[C@@H]3CCC4=CC(=O)C=C[C@]4(C)[C@H]3[C@@H](O)C[C@@]21C,,3.46% (inactive),
CC(C)=CCC/C(C)=C/CC/C(C)=C/CSc1ccccc1C(=O)O,,-11.7% (inactive),
CCOC(=O)CN[C@@H](C(=O)N1CC[C@H]1C(=O)NCc1ccc(/C(N)=N/O)cc1)C1CCCCC1,,0.605% (inactive),
Cc1cc(-n2c(=O)ccc3cnc4[nH]ccc4c32)ccc1F,inactive,,
O=S(=O)(O)CCCS(=O)(=O)O,,-4.91% (inactive),
Cc1nc2cccc(N)c2c(=O)n1C1CCC(=O)NC1=O (stereo not given),inactive,,
CNCCN(C)Cc1cn[nH]c1-c1ccc(OC2CC(OCCC3CCOCC3)C2)cc1 (stereo not given),,-9.3% (inactive),
CNC(=O)[C@@H](NC(=O)[C@H](CC(C)C)[C@H](O)C(=O)NO)C(C)(C)C,inactive,,
CNCc1cc(-c2ccccc2F)n(S(=O)(=O)c2cccnc2)c1,inactive,,
O=C(c1c(F)ccc(NS(=O)(=O)N2CC[C@@H](F)C2)c1F)c1c[nH]c2ncc(-c3cnc(C4CC4)nc3)cc12,inactive,,
CCCC(=O)O[C@]1(C(=O)COC(C)=O)CC[C@H]2C3C[C@H](F)C4=CC(=O)C=C[C@]4(C)[C@@]3(F)[C@@H](O)C[C@@]21C (stereo not given in full),inactive,,
CCC(=O)Oc1ccc2c(c1)CC[C@@H]1[C@H]2CC[C@]2(C)[C@@H](OC(=O)CC)CC[C@@H]12,,-16.4% (inactive),
Cc1ccc(-c2nc(N)nc3c2nnn3Cc2cccc(CO[C@H]3CCOC3)n2)o1,inactive,,
C=C1CCC[C@]2(C)C=C3OC(=O)C(C)=C3C[C@@H]12,inactive,,
Cc1c[nH]c2ncnc(N3CCC(CN)(C(=O)Nc4cccc(OC(=O)N(C)C)c4)CC3)c12,,3.66% (inactive),
Cc1ccc(NC(=O)c2ccc(CN3CC[C@H](N(C)C)C3)c(C(F)(F)F)c2)cc1Nc1nccc(-c2cncnc2)n1,,2.48% [at 27.1 µM] (inactive),

SMILES,outcome,"activity change, negative = cytotoxicity",Potency
CCC(C)C(N)C1=NC(C(=O)N[C@@H](CC(C)C)C(=O)N[C@H](CCC(=O)O)C(=O)N[C@H](C(=O)N[C@H]2CCCCNC(=O)[C@H](CC(N)=O)NC(=O)[C@@H](CC(=O)O)NC(=O)[C@H](Cc3cnc[nH]3)NC(=O)[C@@H](Cc3ccccc3)NC(=O)[C@H]([C@@H](C)CC)NC(=O)[C@@H](CCCN)NC2=O)[C@@H](C)CC)CS1 (stereo not given in full) (X1-L[dE]IK[dOrn]I[dF]H[dD]N; lactam 4-C),,,inactive
C[C@H](Oc1cc(-c2cnn(C3CCNCC3)c2)cnc1N)c1c(Cl)ccc(F)c1Cl,,-27.7% (inactive),
CNC(C)CC1CCCC1 (stereo not given),inactive,,
Cn1c(NC[C@@H](N)Cc2ccccc2)nc(-c2ccncc2)c(-c2ccc3ccccc3c2)c1=O,inactive,,
O=C([O-])C[O-].[Pt+2],,,inactive
CN(CC(=O)N1CCOCC1)Cc1c(Cl)cccc1NC(=O)c1ccccc1,inactive,,
O=C(N[C@H]1CCS[C@H]2CCC[C@@H](C(=O)O)N2C1=O)[C@@H](S)Cc1ccccc1,,-1.71% (inactive),
CCN(CCCOc1ccc2c(Nc3cc(CC(=O)Nc4cccc(F)c4)[nH]n3)ncnc2c1)CCOP(=O)(O)O,,0.67% (inactive),
CC/C(=C(/c1ccc(O)cc1)c1ccc(OCCNC)cc1)c1ccccc1,,0.302% (inactive),
C#C[C@]1(O)CC[C@H]2[C@@H]3CCC4=CC(=O)CCC4[C@H]3CC[C@@]21CC (stereo not given in full),inactive,,
NS(=O)(=O)NCCNc1nonc1C(=Nc1ccc(F)c(Br)c1)NO,inactive,,
C/C(=C\C(=O)OCCCCCCCCC(=O)O)C[C@@H]1OC[C@H](C[C@@H]2O[C@H]2[C@@H](C)[C@H](C)O)[C@@H](O)[C@H]1O,,-9.47% (inactive),
CCCCCCCC/C=C/CCCCCCCC(=O)O,inactive,,
O=C(O)CC(O)(CC(=O)O)C(=O)O,inactive,,
CCc1ccc(Nc2c(F)c(F)cc(F)c2F)c(CC(=O)O)c1,inactive,,
CCCN1CCN(c2ccc(C(=O)NC3(C(=O)NCC#N)CCCCC3)cc2)CC1,,-1.37% (inactive),
N#Cc1c(N2C[C@@H]3NCCO[C@H]3C2)c(F)cc2c(=O)c(C(=O)O)cn(C3CC3)c12,inactive,,
CCOc1ccc(Cc2cc([C@@]34OC[C@@](CO)(O3)[C@@H](O)[C@H](O)[C@H]4O)ccc2Cl)cc1,,3.05% (inactive),
CCCCC(O)c1ccccc1 (stereo not given),,1.8% (inactive),
C=CCN(/C=C1\C(=O)O[C@@H](COC)[C@]2(C)C1=C(O)C(=O)C1=C2[C@@H](OC(C)=O)C[C@]2(C)C(=O)CC[C@H]12)CC=C,,-5.32% (inactive),
